Results reported in PubChem BioAssay (NCATS).
Inconclusive results are not listed. Active and inactive are the calls of the source. Calls follow the shape of the dose curve; as a rule, active = well fitted curve in the direction sought with a large enough effect; inconclusive = small, poorly fitted or top-dose-only effect, or another doubt; inactive = no such curve, though single readings can be large; an effect the other way counts as inactive or inconclusive.

What was measured:
CRL-7250 = normal cell line; assay: Cytotoxic Profiling of Annotated Libraries Using Quantitative High-Throughput Screening (AID 1296008); settings: Five cell lines viability, CellTiter-Glo ATP luminescence, 48-72 h; max response: hits give low values; also: nearly all actives have a fitted effect of over 60% in size; as to max response: % is scaled to controls: 0 for no effect and ±100 for the full control effect
How it was run: (§1)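 Cytotoxicity was measured as CellTiter-Glo ATP luminescence, read after 10 min at room temperature. Compound treatment of the cells lasted 48 or 72 hr at 37 degrees Celsius in a qHTS format.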

HEK293 = assay: as above; settings: Five cell lines viability, CellTiter-Glo ATP luminescence, 48-72 h; max response: hits give low values
How it was run: as §1

HaCat [1] = assay: as above; settings: Five cell lines viability, CellTiter-Glo ATP luminescence, 48-72 h; max response: hits give low values
How it was run: as §1

KB-3-1 = assay: as above; settings: Five cell lines viability, CellTiter-Glo ATP luminescence, 48-72 h; max response: hits give low values
How it was run: as §1

NIH3T3 = assay: as above; settings: Five cell lines viability, CellTiter-Glo ATP luminescence, 48-72 h; max response: hits give low values
How it was run: as §1

HACAT [2] = assay: qHTS assay to identify novel small-molecules to repurpose for Merkel cell carcinoma treatment (AID 1296009); settings: MCC and control cell lines, CellTiter-Glo viability, 72 h; at 44.8 µM (top of the series) unless noted; also: nearly all actives have a fitted effect of over 60% in size
How it was run: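 After compound transfer in DMSO, plates were kept 72 hr at 37 degree celsius. Luminescent ATP signal from CellTiter-Glo served as viability measure, normalized against DMSO and no-cell controls.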

C33A = assay: Primary qHTS to identify gynecologic anti-cancer compounds using libraries of approved drugs and bioactive compounds (AID 1345084); settings: Gynecologic cancer cell panel viability, ATPlite luminescence, 48 h; series mostly up to 57.5 µM; also: % is scaled to controls: 0 for no effect and ±100 for the full control effect; nearly all actives have a fitted effect of over 55% in size
How it was run: (§2)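 Cells, 1,000 per well, plated 16 h, then exposed 48 h at 37 C to compounds. Viability by ATPlite luminescence after 15 min at room temperature.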

CAOV3 = assay: as above; settings: Gynecologic cancer cell panel viability, ATPlite luminescence, 48 h; series mostly up to 57.5 µM
How it was run: as §2

CASKI = assay: as above; settings: Gynecologic cancer cell panel viability, ATPlite luminescence, 48 h; series mostly up to 57.5 µM
How it was run: as §2

Es-2 = assay: as above; settings: Gynecologic cancer cell panel viability, ATPlite luminescence, 48 h; series mostly up to 57.5 µM
How it was run: as §2

HeLa = assay: as above; settings: Gynecologic cancer cell panel viability, ATPlite luminescence, 48 h; series mostly up to 57.5 µM
How it was run: as §2

Hek293T = assay: as above; settings: Gynecologic cancer cell panel viability, ATPlite luminescence, 48 h, control line for the selectivity index; series mostly up to 57.5 µM
How it was run: as §2

JEG-3 = assay: as above; settings: Gynecologic cancer cell panel viability, ATPlite luminescence, 48 h; series mostly up to 57.5 µM
How it was run: as §2

OV90 = assay: as above; settings: Gynecologic cancer cell panel viability, ATPlite luminescence, 48 h; series mostly up to 57.5 µM
How it was run: as §2

PA-1 = assay: as above; settings: Gynecologic cancer cell panel viability, ATPlite luminescence, 48 h; series mostly up to 57.5 µM
How it was run: as §2

C=C1C[C@]23C[C@@]1(O)CC[C@H]2[C@@]12C=C[C@H](O)[C@@](C)(C(=O)O1)[C@H]2[C@@H]3C(=O)O
inactive: max response (CRL-7250) 0.765% | max response (HEK293) -0.839% | outcome (HaCat [1]) | max response (KB-3-1) 7.38% | max response (NIH3T3) 2.3% | outcome (HACAT [2]) | Potency (C33A) | Potency (CAOV3) | outcome (CASKI) | Potency (Es-2) | Potency (HeLa) | Potency (Hek293T) | Potency (JEG-3) | Potency (OV90) | Potency (PA-1)

COc1cc(CCCO)ccc1O[C@@H]1O[C@H](CO)[C@@H](O)[C@H](O)[C@H]1O
inactive: outcome (CRL-7250) | max response (HEK293) 0.679% | outcome (HaCat [1]) | outcome (KB-3-1) | max response (NIH3T3) -1.2% | outcome (HACAT [2]) | Potency (C33A) | Potency (CAOV3) | outcome (CASKI) | Potency (Es-2) | Potency (HeLa) | Potency (Hek293T) | Potency (JEG-3) | Potency (OV90) | Potency (PA-1)

COc1ccnc2[nH]cc(C(=O)C(=O)N3CCN(C(=O)c4ccccc4)CC3C)c12 (stereo not given)
inactive: max response (CRL-7250) 0.507% | max response (HEK293) -0.0222% | outcome (HaCat [1]) | outcome (KB-3-1) | max response (NIH3T3) -4.76% | outcome (HACAT [2]) | Potency (C33A) | Potency (CAOV3) | outcome (CASKI) | Potency (Es-2) | Potency (HeLa) | Potency (Hek293T) | Potency (JEG-3) | Potency (OV90) | Potency (PA-1)

Cc1cc(-c2nncc3c(C(C)(C)C)c(OCc4ncnn4C)nn23)no1
inactive: outcome (CRL-7250) | max response (HEK293) -4.36% | outcome (HaCat [1]) | max response (KB-3-1) 6.49% | max response (NIH3T3) 1.34% | outcome (HACAT [2]) | Potency (C33A) | Potency (CAOV3) | outcome (CASKI) | Potency (Es-2) | Potency (HeLa) | Potency (Hek293T) | Potency (JEG-3) | Potency (OV90) | Potency (PA-1)

CC(=O)OC[C@@]12C(=O)C[C@@H](C)[C@]3(C[C@@H](c4ccoc4)OC3=O)[C@H]1CC[C@H](OC(C)=O)[C@]21CO1
inactive: max response (CRL-7250) -3.74% | max response (HEK293) -0.582% | outcome (HaCat [1]) | outcome (KB-3-1) | max response (NIH3T3) -0.126% | outcome (HACAT [2]) inactive [at 17.4 µM] | Potency (C33A) | Potency (CAOV3) | outcome (CASKI) | Potency (Es-2) | Potency (HeLa) | Potency (Hek293T) | Potency (JEG-3) | Potency (OV90) | Potency (PA-1)

COc1cc(Nc2ccc([N+](=O)[O-])cc2C(=O)O)cc2ccccc12
inactive: max response (CRL-7250) -0.179% | max response (HEK293) 1.77% | outcome (HaCat [1]) | max response (KB-3-1) -5.92% | max response (NIH3T3) -2.53% | outcome (HACAT [2]) | Potency (C33A) | Potency (CAOV3) | outcome (CASKI) | Potency (Es-2) | Potency (HeLa) | Potency (Hek293T) | Potency (JEG-3) | Potency (OV90) | Potency (PA-1)

NC[C@H]1CCC[C@@H](CNC(=O)[C@@H](Cc2c[nH]c3ccccc23)NC(=O)N2CCC3(C=Cc4ccccc43)CC2)C1
inactive: max response (CRL-7250) 0.396% | max response (HEK293) -6.44% | outcome (HaCat [1]) | outcome (KB-3-1) | max response (NIH3T3) -1.79% | outcome (HACAT [2]) | Potency (C33A) | Potency (CAOV3) | outcome (CASKI) | Potency (Es-2) | Potency (HeLa) | Potency (Hek293T) | Potency (JEG-3) | Potency (OV90) | Potency (PA-1)

CCOc1nc2c(N)ncnc2n1CC
inactive: outcome (CRL-7250) | max response (HEK293) 3.9% | outcome (HaCat [1]) | max response (KB-3-1) 5.09% | max response (NIH3T3) 3.41% | outcome (HACAT [2]) | Potency (C33A) | Potency (CAOV3) | outcome (CASKI) | Potency (Es-2) | Potency (HeLa) | Potency (Hek293T) | Potency (JEG-3) | Potency (OV90) | Potency (PA-1)

COC(=O)Cn1nc(-c2cccc(OC)c2)c2ccccc21
inactive: max response (CRL-7250) 4.76% | max response (HEK293) -5.92% | outcome (HaCat [1]) | max response (KB-3-1) 1.13% | max response (NIH3T3) 2.46% | outcome (HACAT [2]) | Potency (C33A) | Potency (CAOV3) | outcome (CASKI) | Potency (Es-2) | Potency (HeLa) | Potency (Hek293T) | Potency (JEG-3) | Potency (OV90) | Potency (PA-1)

CCOC(=O)C1=C(N)Oc2ccc(Cl)cc2C1C(C#N)C(=O)OCC (stereo not given)
inactive: max response (CRL-7250) 2.77% | max response (HEK293) 1.25% | outcome (HaCat [1]) | outcome (KB-3-1) | max response (NIH3T3) -2.7% | outcome (HACAT [2]) | Potency (C33A) | Potency (CAOV3) | outcome (CASKI) | Potency (Es-2) | Potency (HeLa) | Potency (Hek293T) | Potency (JEG-3) | Potency (OV90) | Potency (PA-1)

C/C=C(\C)C(=O)O[C@H]1C=CC(=O)O[C@H]1/C=C/[C@H](O)[C@@H](C)O
inactive: max response (CRL-7250) 4.14% | max response (HEK293) -103% | outcome (HaCat [1]) | outcome (KB-3-1) | max response (NIH3T3) -1.43% | outcome (HACAT [2]) | Potency (C33A) | Potency (CAOV3) | outcome (CASKI) | Potency (Es-2) | Potency (HeLa) | Potency (Hek293T) | Potency (JEG-3) | Potency (OV90) | Potency (PA-1)

CCCO[C@@H]1O[C@H](CO)[C@@H](O)[C@H](O)[C@H]1O[C@@H]1OC[C@@H](O)[C@H](O)[C@H]1O
inactive: max response (CRL-7250) 1.31% | max response (HEK293) -4.21% | outcome (HaCat [1]) | max response (KB-3-1) 9.26% | max response (NIH3T3) -1.11% | outcome (HACAT [2]) | Potency (C33A) | Potency (CAOV3) | outcome (CASKI) | Potency (Es-2) | Potency (HeLa) | Potency (Hek293T) | Potency (JEG-3) | Potency (OV90) | Potency (PA-1)

CC1(C(=O)O)CC[C@]2(C(=O)OC3OC(CO)C(O)C(O)C3O)CC[C@]3(C)C(=CCC4[C@@]5(C)CC[C@H](OC6OCC(O)C(O)C6OC6OC(CO)C(O)C(O)C6O)C(C)(C)C5CC[C@]43C)C2C1 (stereo not given in full)
inactive: max response (CRL-7250) 0.0336% | max response (HEK293) -7.14% | outcome (HaCat [1]) | outcome (KB-3-1) | max response (NIH3T3) 0.38% | outcome (HACAT [2]) inactive [at 9.27 µM] | activity change, negative = cytotoxicity (C33A) -1.33% [at 11.6 µM] | activity change, negative = cytotoxicity (CAOV3) -1.35% [at 11.6 µM] | activity change, negative = cytotoxicity (CASKI) -6.1% [at 11.6 µM] | activity change, negative = cytotoxicity (Es-2) 1.53% [at 11.6 µM] | activity change, negative = cytotoxicity (HeLa) 6.18% [at 11.6 µM] | activity change, negative = cytotoxicity (Hek293T) -2.26% [at 11.6 µM] | activity change, negative = cytotoxicity (JEG-3) -0.785% [at 11.6 µM] | activity change, negative = cytotoxicity (OV90) -0.207% [at 11.6 µM] | activity change, negative = cytotoxicity (PA-1) -1.65% [at 11.6 µM]

C/C=C(/C)C(=O)O[C@@H]1C[C@@H](OC(=O)/C(C)=C\C)[C@@]2(C)C3C(=O)C=C(C)C2C3C1(C)C
inactive: max response (CRL-7250) -3.44% | max response (HEK293) -8.78% | outcome (HaCat [1]) | outcome (KB-3-1) | max response (NIH3T3) 4.88% | outcome (HACAT [2]) inactive [at 17.4 µM] | Potency (C33A) | Potency (CAOV3) | outcome (CASKI) | Potency (Es-2) | Potency (HeLa) | Potency (Hek293T) | Potency (JEG-3) | Potency (OV90) | Potency (PA-1)
